HepG2 viability: qHTS for Inhibitors of TGF-b: Cytotox Counterscreen; HepG2 CAGA-GFP viability, ATP luminescence, 18 h; Potency, µM (titrated, usually from 46.1 µM), most hits filed as cytotoxic; 410,000 compounds, 0.76% hits; AID 588856, 2011
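CellTiter-Glo luminescence gave cytotoxicity after 18 hours at 37 degrees C. The cells were HepG2 CAGA-GFP in 1% FBS DMEM, stimulated with 500 pg/mL TGF-beta after compound addition. %Activity was normalised to no-cell wells (complete cell-killing) and DMSO (no toxicity), and curves were fitted and classified.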
IL-1B inflam inh: qHTS for Inhibitors of Inflammasome Signaling: IL-1-beta AlphaLISA Primary Screen; THP-1 LPS/ATP IL-1B secretion, AlphaLISA, 16 h; active compounds read low; activity change, % at 57.5 µM; 360,000 compounds, 4.7% hits; AID 743279, 2014; in the data active means activity change below about -50%; inconclusive means mostly about -30% to -49%
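Secreted IL-1B measured by AlphaLISA bead assay after 16 h compound exposure of THP-1 cells; compounds (final up to 57.5 uM) added 1 h before LPS (250 ng/mL) and ATP (1.25 mM) stimulation; lower signal means less secretion.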
TDP1 cell CPT: qHTS for Inhibitors of human tyrosyl-DNA phosphodiesterase 1 (TDP1): qHTS in cells in presence of CPT | chicken DT40 Tdp1-/-;hTDP1 cells + 20 nM CPT, ATP luminescence, 48 h | Potency, µM (series often up to 46.2 µM), hits mostly inhibitors | 420,000 compounds, 12% hits | AID 686979, 2013; further: nearly all actives have a fitted effect of over 55% in size
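Chicken DT40 Tdp1-/- cells complemented with human TDP1, 400 cells/well, exposed to compounds plus 20 nM camptothecin for at least 48 h at 37 C; viability read as ATP content by CellTiter-Glo luminescence.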
TDP1 cell noCPT: qHTS for Inhibitors of human tyrosyl-DNA phosphodiesterase 1 (TDP1): qHTS in cells in absence of CPT; DT40 Tdp1-/- hTDP1 cells, no CPT, ATP luminescence, 48 h; 420,000 compounds, 15% hits; AID 686978, 2013; Potency, µM (titrated, usually from 46.2 µM), hits mostly inhibitors; further: nearly all actives have a fitted effect of over 55% in size
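Seeded 400 DT40-hTDP1 cells/well (vehicle DMSO, no 20 nM CPT); pinned compounds; ≥48 hr at 37 °C; CellTiter-Glo luminescence as viability measure.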
TDP1 inh: qHTS Assay for Inhibitors of Tyrosyl-DNA Phosphodiesterase (TDP1); AID 485290, 2010; Tyrosyl-DNA phosphodiesterase 1 (Homo sapiens), Q9NUW8; Potency, µM (series often up to 130 µM), usual class: inhibitors; 350,000 compounds, 0.28% hits; recombinant TDP1, AlphaScreen DNA substrate cleavage; further: nearly all actives have a fitted effect of over 40% in size
Target sequence (Q9NUW8 whole entry, looked up): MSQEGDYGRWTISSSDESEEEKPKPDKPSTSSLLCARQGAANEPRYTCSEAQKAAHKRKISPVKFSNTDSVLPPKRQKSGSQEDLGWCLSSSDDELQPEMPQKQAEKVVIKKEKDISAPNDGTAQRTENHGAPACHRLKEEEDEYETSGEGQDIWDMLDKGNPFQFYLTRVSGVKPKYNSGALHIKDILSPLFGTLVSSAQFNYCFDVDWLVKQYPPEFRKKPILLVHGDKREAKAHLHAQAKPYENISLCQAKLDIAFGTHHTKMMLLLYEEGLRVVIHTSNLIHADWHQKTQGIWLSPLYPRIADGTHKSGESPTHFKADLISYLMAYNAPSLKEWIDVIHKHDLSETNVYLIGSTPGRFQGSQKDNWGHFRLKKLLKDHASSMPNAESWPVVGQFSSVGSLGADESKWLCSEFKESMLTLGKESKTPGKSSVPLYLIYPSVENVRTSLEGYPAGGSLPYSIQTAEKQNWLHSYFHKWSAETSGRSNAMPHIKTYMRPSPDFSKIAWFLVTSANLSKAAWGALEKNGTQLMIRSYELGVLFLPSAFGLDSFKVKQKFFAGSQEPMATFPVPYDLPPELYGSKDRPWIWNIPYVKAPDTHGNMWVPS
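Recombinant E. coli-expressed Tdp1 (1 nM) preincubated with compound 15 min at RT, then 5'-biotin/3'-phosphotyrosine-FITC DNA substrate (15 nM) added for 5 min. AlphaScreen beads (10 ug/ml) added, 10 min RT; tyrosine-FITC cleavage read as signal loss.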
TGFb SMAD3 inh: qHTS for Inhibitors of TGF-b; 410,000 compounds, 1.2% hits; Potency, µM (titrated, usually from 46.1 µM), hits mostly inhibitors; HepG2 CAGA-GFP TGF-b/SMAD3 reporter, GFP fluorescence, 18 h; TGF-beta stimulated, 500 pg/mL final; AID 588855, 2011; further: nearly all actives have a fitted effect of over 65% in size
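HEPG2 CAGA-GFP reporter cells (1000/well, DMEM with 1% FBS) received compounds, then recombinant TGF-beta at 500 pg/mL final for 18 hours at 37 degrees C. Per-cell GFP summed per well was normalised to unstimulated and stimulated DMSO controls before curve fitting.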
A number is an active result; ! = not active in a repeat; [ ] = remark or other dose. A selection: hits, their analogues and other compounds. The true share with any hit is near 18%. Unless noted, the call rests on the fitted dose curve; in most records, active means well fitted curve in the direction sought with a large enough effect; inconclusive means small, poorly fitted or top-dose-only effect, or another doubt; inactive means no such curve, though single readings can be large; an effect the other way counts as inactive or inconclusive.

`CNC(=O)Oc1cccc(-c2cn3cc(OC(=O)NC)ccc3n2)c1` gave HepG2 viability inactive, IL-1B inflam inh inactive, TDP1 cell CPT inconclusive, TDP1 cell noCPT 21µM, TDP1 inh inactive and TGFb SMAD3 inh inactive.
COC(=O)C1=C(c2cccc(OC)c2OC)C[C@@H]2CC[C@H]1N2C(=O)N1CCCC1 was read as HepG2 viability inactive, IL-1B inflam inh inactive, TDP1 cell CPT 21µM and TGFb SMAD3 inh inactive.
`COc1ccccc1N1CCN(CCc2c[nH]c3cc4c(cc23)OCO4)CC1` gave HepG2 viability inactive, IL-1B inflam inh inconclusive, TDP1 cell CPT 23µM, TDP1 cell noCPT 18µM and TGFb SMAD3 inh inactive.
Screening CCCCC(=O)N/N=C/c1c(O)n(Cc2ccco2)c(=O)[nH]c1=O returned HepG2 viability inactive, IL-1B inflam inh inactive, TDP1 cell CPT inactive, TDP1 cell noCPT inactive, TDP1 inh inactive and TGFb SMAD3 inh inactive.
Cc1nccc2c1[nH]c1ccccc12 was read as HepG2 viability inactive, IL-1B inflam inh inactive, TDP1 cell CPT inconclusive, TDP1 cell noCPT 24µM!, TDP1 inh inactive and TGFb SMAD3 inh inactive.
Screening CC(=O)[C@H]1CC[C@H]2[C@@H]3CC[C@H]4C[C@](C)(O)CC[C@]4(C)[C@H]3CC[C@]12C returned TDP1 cell CPT inactive and TDP1 cell noCPT inactive.
C#CCOCCOCCOCCNc1nc(N2CCN(C(=O)CCCCCCCCCCNC(=O)[C@H]([C@@H](C)CC)n3cc(CCCCN=C(N)N)nn3)CC2)nc(N2CCN(C(=O)CCCCCCCCCCNC(=O)[C@H](CO)n3cc(CCCCCN)nn3)CC2)n1 was read as HepG2 viability inactive, IL-1B inflam inh -73, TDP1 cell CPT 15µM, TDP1 cell noCPT 21µM, TDP1 inh inactive and TGFb SMAD3 inh inconclusive.
Screening NC(=O)c1cccc(-c2cccc(OC(=O)NC3CCCCC3)c2)c1 returned HepG2 viability inactive, IL-1B inflam inh inactive, TDP1 cell CPT inactive, TDP1 cell noCPT inconclusive, TDP1 inh inactive and TGFb SMAD3 inh inactive.
`N#Cc1ccc(CN2CC[C@@]3(CCCNC3)C2)cc1` gave TDP1 cell CPT inactive and TDP1 cell noCPT inconclusive.
For C[C@H]1COc2cccc(N3CCN(C)CC3)c2S(=O)(=O)N1 the results were IL-1B inflam inh inactive, TDP1 cell CPT inactive and TDP1 cell noCPT inactive.
`COCCCn1c(N)c(C(=O)Nc2sc3c(c2C(=O)OC)CCCC3)c2nc3ccccc3nc21` gave HepG2 viability inactive, IL-1B inflam inh -72, TDP1 cell CPT inconclusive, TDP1 cell noCPT 18µM, TDP1 inh inactive and TGFb SMAD3 inh inactive.
`COc1ccc(CCn2c(O)c(C=Nc3ccc(NC(C)=O)cc3)c(=O)[nH]c2=O)cc1OC` gave HepG2 viability inactive, IL-1B inflam inh inactive, TDP1 cell CPT inconclusive, TDP1 cell noCPT inactive and TGFb SMAD3 inh inactive.
NCCNc1ccc([N+](=O)[O-])c2cccnc12 was read as HepG2 viability inactive, IL-1B inflam inh inactive, TDP1 cell CPT inconclusive, TDP1 cell noCPT 21µM, TDP1 inh inactive and TGFb SMAD3 inh inconclusive.
`CC(=O)Nc1ccccc1C(=O)OCC(=O)c1ccc2c(c1)OCCO2` gave HepG2 viability inactive, IL-1B inflam inh inactive, TDP1 cell CPT inactive, TDP1 cell noCPT inactive, TDP1 inh inactive and TGFb SMAD3 inh inactive.
For COc1ccc(CCNC(=O)c2c(N)n(CCN3CCOCC3)c3nc4ccccc4nc23)cc1 the results were HepG2 viability inactive, IL-1B inflam inh inconclusive, TDP1 cell CPT 21µM, TDP1 cell noCPT 18µM, TDP1 inh inactive and TGFb SMAD3 inh inconclusive.
C/C=C(\C)C(=O)OC1CC(OC(C)=O)[C@@]2(C(=O)OC)COC3C2[C@@]12CO[C@](O)(C(=O)OC)C2[C@](C)(C12OC1(C)C1CC2OC2OC=C[C@]21O)C3O (stereo partly specified) was read as TDP1 cell CPT inactive, TDP1 cell noCPT inactive and TDP1 inh inactive.
For CC(=O)Nc1ccc(N=Cc2c(O)n(Cc3ccco3)c(=O)[nH]c2=O)cc1 the results were HepG2 viability inactive, TDP1 cell CPT inactive, TDP1 cell noCPT inactive, TDP1 inh 18µM and TGFb SMAD3 inh inactive.
Screening C[C@@H](C1=C(CCN(C)C)Cc2ccccc21)c1ccccn1 returned TDP1 cell CPT inconclusive, TDP1 cell noCPT inconclusive and TDP1 inh inactive.
`CC1CC(C)C(=O)[C@H](C(O)CC2CC(=O)NC(=O)C2)C1` (stereo partly specified) gave TDP1 cell CPT 0.29µM, TDP1 cell noCPT 0.073µM and TDP1 inh inactive.
For CN1C2CCC1/C(=C/c1ccccn1)C(=O)/C2=C\c1ccccn1 the results were HepG2 viability 10µM, IL-1B inflam inh -101, TDP1 cell CPT 0.52µM, TDP1 cell noCPT 0.65µM, TDP1 inh inactive and TGFb SMAD3 inh 2.8µM.
Screening C[C@H]1[C@@H]2Cc3ccc(O)cc3[C@@]1(C)CCN2C returned TDP1 cell CPT inactive and TDP1 cell noCPT inactive.
For CNC(=O)Oc1ccc(-c2cn3cc(Cl)ccc3n2)cc1 the results were HepG2 viability inactive, IL-1B inflam inh inconclusive, TDP1 cell CPT 21µM, TDP1 cell noCPT inconclusive, TDP1 inh inactive and TGFb SMAD3 inh inactive.
NC(Cc1ccc(Cl)cc1)c1csc(Nc2cnccn2)n1 (stereo unspecified) was read as HepG2 viability inactive, IL-1B inflam inh inconclusive, TDP1 cell CPT inactive, TDP1 cell noCPT inactive and TGFb SMAD3 inh inactive.
Screening COC(=O)C1=C(c2c(C)noc2C)C[C@@H]2CC[C@H]1N2C(=O)NCCOc1ccc(OC)cc1 returned HepG2 viability inactive, IL-1B inflam inh inactive, TDP1 cell CPT inactive, TDP1 cell noCPT inactive, TDP1 inh inactive and TGFb SMAD3 inh inactive.
For Cc1cccc(CN2C(=O)CN=C(c3ccccc3Cl)c3cc(Cl)ccc32)c1 the results were HepG2 viability inactive, TDP1 cell CPT 23µM, TDP1 cell noCPT 23µM, TDP1 inh inactive and TGFb SMAD3 inh inconclusive.
COC(=O)C1=C(c2cc3ccccc3o2)C[C@@H]2CC[C@H]1N2C(=O)N1CCC(C)CC1 was read as HepG2 viability inactive, IL-1B inflam inh inactive, TDP1 cell CPT 4.6µM, TDP1 cell noCPT 2.9µM and TGFb SMAD3 inh inconclusive.
Screening CCOc1cccc(=NC2CCCCC2)c2c(C)n(C)c(C)c12 returned HepG2 viability inactive, IL-1B inflam inh -97, TDP1 cell CPT 4.1µM, TDP1 cell noCPT 2.6µM and TGFb SMAD3 inh 10µM.
`CN(CC(=O)O)C(=O)[C@H](Cc1ccccc1)NC(=O)[C@@H](CCCN=C(N)N)NC(=O)[C@@H](N)Cc1ccc(O)cc1` gave TDP1 inh inactive.
Screening CN(C)CCN(C)CCc1ccc(Cl)c(Cl)c1 returned TDP1 cell CPT 16µM, TDP1 cell noCPT 21µM and TDP1 inh inactive.

High-throughput results (PubChem BioAssay)
